Measured values as given in PubChem BioAssay (NCI).
This is part of a sample that, as a whole, favours compounds with a hit. Of some 83,000 tested, about 20% had one in any assay.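 Method: cells in 96-well plates; compound added at one concentration; 48 h incubation; percent growth measured; values under 10 scored active.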 A number with no mark means an inactive call. Active and inactive are the calls of the source.

What was measured:
Assay in all cases: NCI-60 one-dose screen, 48 h (100 = growth as untreated, 0 = no growth, -100 = all killed)
Settings in all cases: 10 µM unless noted
NCI-H226 lung = test system: NCI-H226 lung
786-0 renal = test system: 786-0 renal
DU-145 prostate = test system: DU-145 prostate
MDA-MB-231 breast = test system: MDA-MB-231 breast
SF-268 CNS = test system: SF-268 CNS
UACC-257 melanoma = test system: UACC-257 melanoma
PC-3 prostate = test system: PC-3 prostate
UACC-62 melanoma = test system: UACC-62 melanoma
LOX IMVI melanoma = test system: LOX IMVI melanoma
SK-MEL-28 melanoma = test system: SK-MEL-28 melanoma
SK-MEL-2 melanoma = test system: SK-MEL-2 melanoma
SN12C renal = test system: SN12C renal
TK-10 renal = test system: TK-10 renal
HL-60(TB) leukemia = test system: HL-60(TB) leukemia
RPMI-8226 leukemia = test system: RPMI-8226 leukemia
NCI/ADR-RES ovarian = test system: NCI/ADR-RES ovarian
MCF7 breast = test system: MCF7 breast
HCT-116 colon = test system: HCT-116 colon
KM12 colon = test system: KM12 colon
SF-539 CNS = test system: SF-539 CNS

| SMILES | growth (NCI-H226 lung) | growth (786-0 renal) | growth (DU-145 prostate) | growth (MDA-MB-231 breast) | growth (SF-268 CNS) | growth (UACC-257 melanoma) | growth (PC-3 prostate) | growth (UACC-62 melanoma) | growth (LOX IMVI melanoma) | growth (SK-MEL-28 melanoma) | growth (SK-MEL-2 melanoma) | growth (SN12C renal) | growth (TK-10 renal) | growth (HL-60(TB) leukemia) | growth (RPMI-8226 leukemia) | growth (NCI/ADR-RES ovarian) | growth (MCF7 breast) | growth (HCT-116 colon) | growth (KM12 colon) | growth (SF-539 CNS) |
| --- | --- | --- | --- | --- | --- | --- | --- | --- | --- | --- | --- | --- | --- | --- | --- | --- | --- | --- | --- | --- |
| CC1(C)N=C(N)N=C(N)N1c1cccc(C(=O)Nc2cccc(S(=O)(=O)F)c2)c1 | 99% | 99.5% | 114% | 113% | 112% | 93.9% | 97.1% | 99% | 99.7% | 103% | 114% | 101% | 108% | 103% | 95.5% | 104% | 95.5% | 101% | 102% | – |
| O=[N+]([O-])c1ccc2cnn(CSP(=S)(c3ccccc3)c3ccccc3)c2c1 | 77.4% | 88.3% | 105% | 51.8% | 79.9% | 86.3% | 58.6% | 43% | 65% | 74.1% | 98.2% | 69.9% | – | 35.2% | 52.3% | 49.8% | 26.8% | 42.4% | 63.7% | 82.7% |
| Nc1cccc2c1Oc1ccccc1O2 | 86.2% | 99.2% | 120% | 93.1% | 176% | 102% | 84.9% | – | 93.1% | 124% | 98% | 106% | 115% | 107% | 95.9% | 113% | 137% | 93.3% | 114% | 112% |
| O=C1NC(=S)NC(=O)C1=Cc1ccccc1 | 98.3% | 123% | 122% | 104% | 110% | 115% | 96.3% | 106% | 85.1% | 122% | 196% | 106% | 182% | – | 130% | 97.7% | 93.2% | 107% | 109% | 103% |
| Oc1ccccc1OB(Oc1ccccc1O)N(CCCl)CCCl | 101% | 92.3% | 86.9% | 71% | 63.5% | 84.4% | 82.8% | 94.7% | 89.4% | 110% | 104% | 78.4% | – | 0.713% (active) | 39.2% | 85% | 88.2% | 86.8% | 69.4% | 63.2% |
| CCC[CH2][Sn]([CH2]CCC)([CH2]CCC)[O]C(=O)CC | -58.9% (active) | -94.5% (active) | -97.7% (active) | -79.4% (active) | -97.3% (active) | -94.2% (active) | -92.7% (active) | -90% (active) | -83.3% (active) | -98.3% (active) | -83.2% (active) | -80.6% (active) | -97.1% (active) | -1.98% (active) | -31% (active) | -87% (active) | -82.1% (active) | -88.6% (active) | -93.2% (active) | -85.1% (active) |
| O=C1NC(=O)C(O)(C2(O)C(=O)NC(=O)NC2=O)C(=O)N1 | 99.5% | 93.4% | 109% | 91.2% | 91.6% | – | 89.2% | 87.2% | 91.9% | 109% | 77.5% | 92.3% | 118% | 85.9% | 75.6% | 92.7% | 138% | 97% | 100% | 88% |
| O=[N+]([O-])c1cc([N+](=O)[O-])c(Cl)c(Cl)c1Cl | 52.8% | 12.2% | -27.2% (active) | 22.3% | – | 20.4% | 57.1% | 14.6% | -62.6% (active) | 65.9% | -23.8% (active) | 19.4% | -99.5% (active) | 19.5% | 12.8% | 21.4% | 2.17% (active) | -53.9% (active) | 37.4% | 11.6% |
| COc1ccc(OC)c(/C=C(/C)[N+](=O)[O-])c1 | 94.3% | 90.9% | 6.46% (active) | 68.4% | 65.3% | 0.553% (active) | 52.6% | 63.4% | -88.6% (active) | 74.7% | 56.4% | 32.3% | -19.1% (active) | 62.3% | -21.9% (active) | 81.1% | 6.58% (active) | -91.4% (active) | 26.5% | 84.4% |
| NC(=O)OCC(CO)(c1ccccc1)c1ccccc1 | 96.2% | 96.7% | 104% | 114% | 101% | 105% | 93.2% | 115% | 98.7% | 112% | 110% | 98.4% | 97.7% | 114% | 98.4% | 108% | 99.3% | 92.1% | 96.6% | 96.8% |
| CN1CCN(C(=O)COc2ccc(/C=C3\CC4C5CC=C6CC(Cl)CCC6(C)C5CCC4(C)C3=O)cc2)CC1 (stereo not given) | 77.2% | 70.2% | 64.9% | 75.2% | 73.2% | 38.8% | 71.3% | 90% | 23.5% | 103% | 89.8% | 79.7% | 88.2% | – | 53.5% | 69.2% | 83.9% | 34.6% | 72.9% | 93.6% |
| CCOP(=O)(OCC)Oc1ccc(Sc2ccc(OP(=O)(OCC)OCC)cc2)cc1 | 101% | 92.6% | 103% | 119% | 100% | 93.1% | 90.9% | 111% | 107% | 111% | 94% | 101% | 107% | 96% | 90% | 93.7% | 118% | 100% | 99.9% | 104% |
| CC(CC(C#N)(c1ccccc1)c1ccccc1)N1CCOCC1 (stereo not given) | 112% | 112% | 105% | 94.4% | 101% | 106% | 90.4% | 80.4% | 102% | 123% | 101% | 93.5% | 105% | 86.4% | 103% | 106% | 122% | 106% | 104% | 101% |
| CC[C@@H](C)/C=C(C)/C=C/C(=O)c1c(O)c(-c2ccc(O)cc2)cn(O)c1=O | -1.76% (active) | 0.309% (active) | 15.5% | – | -0.607% (active) | -29.8% (active) | 37.7% | -31.6% (active) | 3.82% (active) | 34.7% | 59.7% | 13.6% | 11.6% | – | 22.5% | 1.53% (active) | 15.4% | 16.7% | 23.5% | 5.1% (active) |
| CC1(C)N=C(N)N=C(N)N1c1ccc(CCCCc2ccc(S(=O)(=O)F)cc2)cc1 | 36.8% | 25.1% | 31.8% | 46.7% | 30% | 39.1% | 12.5% | 19.8% | 15.2% | 47.7% | 56.1% | 26.8% | 14.1% | 21.2% | 15.4% | 113% | 2.82% (active) | 12.6% | 17.1% | 28.6% |
| CCC1CN1P(=O)(OCCOC)N1CC1CC (stereo not given) | 109% | 103% | 110% | 107% | 109% | 96.7% | 98.2% | 103% | 105% | 107% | 126% | 101% | 123% | 119% | 105% | 115% | 99.4% | 104% | 114% | 97.1% |
| CC(C)Nc1ccc(Nc2ccccc2)cc1 | 51.1% | 51.8% | 38.7% | 25.5% | 32.8% | 47.5% | 9.1% (active) | 65% | 14.5% | 85.1% | 80.5% | 19.8% | 45.2% | 69.3% | 11.5% | 74.8% | 32% | 9.97% (active) | 27.6% | 26.1% |
